Most compounds without a hit are left out; they make up all but 3.4% or so of the library.
MITF primary: inhibitors of human MITF; actives 0.91% (n = 650,000); O75030; AID 1259374; inhibition, % at 2.6 µM; AlphaScreen MITF homodimerization, bead proximity signal; in the data active means inhibition above about 50%;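 further: 0% = vehicle wells with protein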
Target sequence (O75030 whole entry, looked up): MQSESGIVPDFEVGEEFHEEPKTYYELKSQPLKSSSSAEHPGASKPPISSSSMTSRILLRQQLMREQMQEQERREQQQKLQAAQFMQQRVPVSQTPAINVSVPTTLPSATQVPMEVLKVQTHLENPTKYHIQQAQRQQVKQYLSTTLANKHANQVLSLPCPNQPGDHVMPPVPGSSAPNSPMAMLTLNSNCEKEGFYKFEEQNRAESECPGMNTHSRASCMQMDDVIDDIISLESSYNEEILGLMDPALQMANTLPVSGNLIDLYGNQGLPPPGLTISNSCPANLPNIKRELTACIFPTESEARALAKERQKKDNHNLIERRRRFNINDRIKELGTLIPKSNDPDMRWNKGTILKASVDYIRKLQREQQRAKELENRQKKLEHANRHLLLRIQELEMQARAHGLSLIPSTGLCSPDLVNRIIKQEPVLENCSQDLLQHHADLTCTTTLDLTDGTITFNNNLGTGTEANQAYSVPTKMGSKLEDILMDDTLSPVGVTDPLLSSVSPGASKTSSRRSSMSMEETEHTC
FBW7 act: human FBW7 E3 ligase activation, primary screen. Q969H0. AlphaScreen FBW7–phospho-cyclin E peptide binding, activator screen. normalized activity (activation), % at 26.1 µM. actives 0.13% (n = 650,000); in the data active means normalized activity above about 1.9%;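 further: purified mutant Fbw7 with reduced substrate affinity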
TEAD-YAP block: TEAD-YAP interaction inhibition | inhibition, % at 9.12 µM | actives 1.4% (n = 640,000) | HEK-TIYL cells, TEAD-Gal4/YAP UAS-luciferase luminescence; in the data active means inhibition above about 32%;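 further: 0% = median of test compound wells and 100% = reference inhibitor wells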
GPR151 activ: activators of human GPR151; Q8TDV0; PathHunter beta-arrestin GPR151 cells, luminescence; activation, % at 11.2 µM; actives 1% (n = 650,000); in the data active means activation above about 4.9%;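 further: 0% = median of compound wells and 100% = cells with positive control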
GPR151 confirm: human GPR151 activation, confirmation screen; shares compounds with GPR151 activ; GPR151 PathHunter beta-arrestin cells, luminescence, 90 min; % of EA-reagent control over plate median; activation, % at 11.2 µM; 6,700 tested, under 10 active; AID 1508609;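 active means mean percent activation across replicates above the confirmation screen cutoff of 4.91%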
GPR119 counter: GPR119 activation, counter-screen for GPR151 activators; actives 0.3% (n = 6,700); activation, % at 11.2 µM; shares compounds with GPR151 activ; AID 1508611; GPR119 PathHunter beta-arrestin cells, luminescence, 90 min; 0 = compound-well median, 100 = enzyme-acceptor control;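 active means mean percent activation in the counterscreen above 29.09%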;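 further: counterscreen on off-target GPR119 to flag nonselective hits from the GPR151 activator screen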
* = called active by the depositor; . = no result shown.

SMILES | MITF primary | FBW7 act | TEAD-YAP block | GPR151 activ | GPR151 confirm | GPR119 counter
CCOc1ccc(NC(=O)COC(=O)C2CC(=O)N(c3ccc(C)cc3)C2)cc1 (stereo unspecified) | 7 | 0 | 9 | -1 | . | .
COc1ccc(Cl)cc1NC(=O)CCc1nnc2ccc(N3CCN(C)CC3)nn12 | -11 | 0 | -2 | 5.1* | 0 | 2
Cc1ccc(N2C(=O)c3ccc(C(=O)N4CCCCC4C)cc3C2=O)cc1 (stereo unspecified) | 15 | 0 | 3 | 5.0* | 0 | 11
CC(=O)c1ccc(OCC(O)CN2CCCCC2C)cc1 (stereo unspecified) | -22 | 0 | 0 | 5.2* | -1 | -12
CC(=O)Nc1ccc(N=C(N)c2cc(I)cc([N+](=O)[O-])c2)cc1 | 14 | 0 | -13 | -1 | . | .
Cn1c(C(=O)N2CCN(c3ccccc3F)CC2)cc2c(=O)n3ccccc3nc21 | -11 | 0 | -3 | -1 | . | .
Cc1ccc2oc(C(=O)NCCc3ccc(S(N)(=O)=O)cc3)c(C)c2c1 | 14 | 1 | 9 | -2 | . | .
O=C(NCc1ccco1)c1nc2c(nnn2Cc2ccc(F)cc2)c(=O)[nH]1 | 10 | 1 | 8 | 5.3* | 0 | -5
CSc1cccc(NS(=O)(=O)c2cnc[nH]2)c1 | -5 | 0 | -7 | 0 | . | .
COc1ccc(-c2cc(C(F)(F)F)n3ncc(C(=O)Nc4ccc(Cl)cc4Cl)c3n2)cc1OC | 15 | 0 | -3 | 5.4* | -1 | -17
CC(NC(=O)c1cnc2scc(C(C)(C)C)n2c1=O)c1ccccc1 (stereo unspecified) | -2 | 0 | 4 | 7.4* | 1 | 6
CCOC(=O)C1C(=O)NC(SCC(=O)Nc2nccs2)=C(C#N)C1c1ccccc1OCC (stereo unspecified) | 5 | 0 | -1 | 1 | . | .
O=S(=O)(NCC1CCCO1)c1ccc(Cl)c(C(F)(F)F)c1 (stereo unspecified) | -6 | 1 | 7 | 0 | . | .
COc1cc2c(cc1OC)[C@@H](c1ccccc1)CN(C)CC2 | 24 | 0 | 2 | 7.5* | 0 | -8
O=C(NCc1n[nH]c(=S)n1-c1cccc(C(F)(F)F)c1)c1ccc(S(=O)(=O)N2CCCCC2)cc1 | 8 | 0 | 8 | 5.4* | 1 | 16
O=C(COc1ccc(Br)cc1)Nc1cc(C(=O)O)cc(C(=O)O)c1 | -13 | 0 | 1 | 1 | . | .
O=C(CSc1cccc[n+]1[O-])Nc1ccc(S(=O)(=O)N2CCCC2)cc1 | -10 | 0 | 3 | 6.4* | 0 | -2
Cc1ccnc(NC(=O)COc2ccc(Cl)c(C)c2)c1 | 5 | 0 | -31 | -1 | . | .
O=C(CN1CCCC(c2ncncc2-c2ccncc2)C1)N1CCc2ccccc21 (stereo unspecified) | 18 | 0 | -2 | 0 | . | .
COc1cc(C(Nc2cccc(C)n2)c2ccc3ccc(C)nc3c2O)ccc1O (stereo unspecified) | -6 | 0 | -1 | 5.2* | 0 | 16
CCOC(=O)N/N=C/c1cccc(F)c1 | -8 | 0 | -28 | 1 | . | .
C=CCOc1ccc(CNCCO)cc1OCC | 6 | 0 | 4 | 7.6* | -1 | 0
CCN1CCN(C(C)C(=O)Nc2ncc(C)s2)CC1 (stereo unspecified) | 16 | 0 | 4 | 7.0* | 1 | 12
CC1=C(C(=O)Nc2ccccc2)C(c2cccs2)C(C#N)=C(SCC(=O)Nc2cccc(Br)c2)N1 (stereo unspecified) | -2 | 0 | 0 | 1 | . | .
CCOc1cc(/C=N/n2cnnc2)ccc1OC(C)=O | -5 | 0 | -1 | 2 | . | .
SMILES | MITF primary | FBW7 act | TEAD-YAP block | GPR151 activ | GPR151 confirm | GPR119 counter
CC(C)OCCCNc1ncnc(N)c1[N+](=O)[O-] | 7 | 0 | 40* | 7.7* | 0 | -8
COc1ccc(S(=O)(=O)NC2CCCCC2)cc1 | 22 | 0 | -8 | -2 | . | .
Cc1cc(C)cc(C(=O)Nc2ccc([N+](=O)[O-])cc2C)c1 | -6 | 0 | 2 | 8.9* | 0 | -3
CCCOc1ccc(CNC(=O)C(C)n2c3ccccc3c3nc(=O)cc(C)n32)cc1 (stereo unspecified) | -10 | 0 | -3 | 0 | . | .
O=C1N[C@@H](Cc2c[nH]c3ccccc23)C(=O)N2CCN(C(=O)c3ccc(F)cc3)C[C@H]12 | 16 | 0 | -2 | 6.4* | 1 | 8
COc1ccc(CN(Cc2cc3ccc(C)cc3n3nnnc23)C(=O)N(C)C)cc1 | 5 | 0 | 6 | 3 | . | .
CC(=O)c1ccc(NC(=O)C2CC(C)=CCC2C(=O)O)cc1 (stereo unspecified) | -8 | 0 | -12 | 0 | . | .
CC(C)(C)NS(=O)(=O)c1cc(Br)cc2c1N(C(=O)C1CC1)CC2 | -6 | 0 | -5 | 1 | . | .
Cn1c(=O)n(Cc2ccccc2)c(=O)c2c1nc(NN)n2Cc1ccccc1 | -2 | 0 | -12 | 1 | . | .
COc1ccc(/C=C(/NC(=O)c2ccccc2Cl)C(N)=O)cc1 | 1 | 1 | 2 | -1 | . | .
COc1cc2nc(Nc3ccccn3)nc(Nc3cc(OC)c(OC)c(OC)c3)c2cc1OC | 8 | 0 | 14 | 7.3* | 1 | 3
O=C(Cn1cc(C(=O)c2ccccc2)c(=O)c2ccccc21)Nc1ccc2c(c1)OCCO2 | -5 | 0 | 7 | 6.6* | 0 | 6
CC(=O)Nc1ccc(C(=O)NCCNC(=O)Cc2ccc(F)cc2)cc1 | -10 | 0 | -7 | 5.5* | 1 | 1
CCCOC(=O)c1cccc(NC(=O)COc2ccccc2OC)c1 | -7 | 0 | -6 | 1 | . | .
O=C1CCCCc2sccc2N1 | -2 | 0 | 1 | 6.4* | 1 | -4
CCOc1ccc(-c2csc(Nc3ccccc3OC)n2)cc1[N+](=O)[O-] | 7 | 0 | -5 | 1 | . | .
CCC(CC)NC(=O)NCC1CC(=O)N(Cc2ccc(F)cc2)C1 (stereo unspecified) | 7 | 0 | 3 | -1 | . | .
CC(Cc1ccccc1)N=C1SCC(=O)N1Cc1ccccc1 (stereo unspecified) | -19 | 0 | -1 | 7.6* | 0 | 1
O=c1c2ccccc2ncn1CCCOc1ccccc1[N+](=O)[O-] | 1 | 0 | -85 | 4.9* | 1 | -2
CN(C)c1ccc(NC(=O)CCN2C(=O)C3C4C=CC(C4)C3C2=O)cc1 (stereo unspecified) | -1 | 0 | -15 | 5.2* | 0 | -14
CCOC(=O)c1[nH]c(C)c(C(=O)N2CCCCCC2)c1C | 20 | 1 | -8 | 1 | . | .
CCCCCCCC1=NN2C(=N)/C(=C/c3ccc(N(C)C)cc3)C(=O)N=C2S1 | 17 | 0 | -3 | 5.7* | 0 | 12
Cc1ccc(NC(=O)c2ccc(CNc3c(N4CCOCC4)c(=O)c3=O)cc2)cc1F | 1 | 0 | -7 | 5.0* | 0 | -9

Source: PubChem BioAssay
